Among the data in PubChem BioAssay are composite z-score values, retold here.

Concanavalin-A (Canavalia ensiformis), sequence (P02866 whole entry, looked up): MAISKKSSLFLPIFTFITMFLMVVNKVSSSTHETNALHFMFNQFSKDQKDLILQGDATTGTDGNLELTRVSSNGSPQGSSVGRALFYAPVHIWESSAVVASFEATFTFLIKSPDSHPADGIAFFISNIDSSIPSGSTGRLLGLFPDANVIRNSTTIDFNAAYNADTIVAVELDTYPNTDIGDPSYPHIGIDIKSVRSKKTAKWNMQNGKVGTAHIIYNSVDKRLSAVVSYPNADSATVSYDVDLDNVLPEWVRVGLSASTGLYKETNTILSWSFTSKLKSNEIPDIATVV

The experiment has as its target Concanavalin-A (Canavalia ensiformis) (UniProt P02866). In words: compounds binding concanavalin A lectin – biochemical, small-molecule microarray, Alexa647 label, 635 nm, artefact control for SMM control protein annotation, primary screen (AID 1127).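 Also: z combines 667 nm emission intensity with signal-to-noise across three replicate slides.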 The settings on record: ConA-A647 binding fluorescence, higher = more signal.
Regarding `C[C@@H]1ON(c2ccccc2)[C@H](c2ccccc2)[C@H]1C(=O)O`, the composite z-score is -0.0755.
The result for `C[C@]1(C(=O)O)c2ccccc2C(=O)N(Cc2cc(F)cc(C(F)(F)F)c2)[C@H]1c1ccc(CO)cc1` reads 0.255.
Regarding `COCCOC(=O)N1C(=O)[C@@]2(c3cc(C#CCCO)ccc31)[C@H](c1ccccc1OCCO)N1[C@H](c3ccccc3)[C@H](c3ccccc3)OC(=O)[C@H]1[C@@H]2C(N)=O`, the composite z-score was 1.05.
The result for `O=C1[C@H]2C=C(I)[C@H](C[C@@H]2OCCCCCCO)[C@@]12CO2` reads -1.05.
To `C=CCOC(=O)[C@@H]1[C@H]2C(=O)O[C@H](c3ccccc3)[C@H](c3ccccc3)N2[C@H](c2ccc(OCCOC(=O)[C@H]3C[C@H]4C(=O)N[C@@H](CCCCN(C)C)C(=O)N4[C@H]3c3ccc(O)cc3)cc2)[C@@]12C(=O)Nc1ccc(I)cc12` belongs 1.15; to `O=C(NCc1ccccc1)[C@@H]1c2ccccc2C(=O)N(Cc2cc(C(F)(F)F)cc(C(F)(F)F)c2)[C@H]1c1ccc(CO)cc1`, 0.609.
In the case of `CCCC[C@H]1C[C@@H]1[C@@H]1N(C(C)=O)[C@H](c2cccc(OC)c2)CC12CC2`, the composite z-score was -0.745.
The result for `CCOC(=O)C1=CCC(c2cc3ccccc3[nH]2)N(CCN2CC(C(=O)OCC)=CCC2c2cc3ccccc3[nH]2)C1` (stereo not given) reads 1.14; that for `C=C(CCCC)/C(=C/C[C@H](OC(C)=O)c1cccc(OCCO)c1)c1cnc2ccccc2c1`, 0.116.
For the compound `CCCN1C(=O)[C@@]2(c3ccc([N+](=O)[O-])cc3)CC(=O)N(CC34CC5CC(CC(C5)C3)C4)[C@@H]2c2ccc(CO)cc21`, the composite z-score amounted to 0.0674.
For the compound `COc1ccc(C(O)C2C=CC3C(=O)N(c4ccccc4)C(=O)C3N2Nc2ccc(C#N)cc2)cc1OCc1ccccc1` (stereo not given), the composite z-score was 1.1.
The result for `CC(C)NC(=O)[C@@]1(c2ccc([N+](=O)[O-])cc2)CC(=O)N(CC23CC4CC(CC(C4)C2)C3)[C@@H]1c1ccc(CO)cc1` reads 1.12; that for `CC1=C([C@H](O)CCc2ccccc2)[C@H](CO)n2c(=O)n(-c3ccccc3)c(=O)n2C1`, -0.0316; that for `O=C(NC1CC1)[C@@H]1c2ccccc2C(=O)N(Cc2cc(C(F)(F)F)cc(C(F)(F)F)c2)[C@H]1c1ccc(CO)cc1`, 0.321.
The result for `COC(=O)[C@@]1(Cc2ccccc2)N=C(c2ccc(OCCCO)cc2)O[C@H]1c1ccccc1CN=[N+]=[N-]` reads 0.505.
Turning to `O=C1c2ccccc2[C@@]2(Cc3ccccc3N(Cc3ccccc3)C2=O)[C@H](c2ccc(CO)cc2)N1Cc1ccccc1Cl`, the composite z-score was -0.709.
To `CC(C)C[C@H]1NC(=O)C([C@@H](C)OCc2ccccc2)NC(=O)[C@@]23C(=O)N[C@@H](Cc4ccccc4)C2[C@H](C)[C@@]2(C)O[C@H]2C3/C=C/C/C=C\CNC1=O` (stereo not given in full) belongs 0.234.
The result for `CC(C)=CCCC(C)=CC(O)C1C=CC2C(=O)NC(=O)C2N1Nc1ccc(Cl)cc1Cl` (stereo not given) reads 0.623.
The result for `CCCCC(=C=CC[C@H](O)c1ccc(CO)o1)CCO` reads 0.689; that for `CCOC(=O)C1=CC[C@@H](c2ccccc2)N(S(=O)(=O)c2ccc(C)cc2)[C@H]1c1ccccc1I`, 1.01; that for `[N-]=[N+]=Nc1ccccc1[C@@H]1OC(c2ccc(OCCCO)cc2)=N[C@]1(CCS(=O)(=O)c1ccccc1)C(=O)NCC(O)CO` (stereo not given in full), 0.998.
`N#Cc1ccc(NN2C(C(O)C3CC=CCC3)C=CC3C(=O)N(c4ccccc4)C(=O)C32)cc1` (stereo not given) gave a composite z-score of 1.14.
The result for `CC(C)C[C@@H]1NC(=O)[C@@]23C(=O)N[C@@H](Cc4ccccc4)C2[C@H](C)[C@@]2(C)O[C@H]2C3/C=C/C/C=C\CNC(=O)CNC1=O` (stereo not given in full) reads 0.423; that for `COc1ccc([Si](C)(C)[C@H]2[C@H](CC(=O)N3CCC[C@H]3CO)O[C@@]3(C(=O)N(Cc4ccc(N5CCCCC5=O)cc4)c4ccccc43)[C@@H]2C)cc1`, 1.18.
In the case of `C=CCC(OC(C)=O)[C@@H]1[C@@H](N(Cc2cccc3ccccc23)C(=O)Cc2ccc(OC)cc2)c2cc(OCCCO)ccc2N1C(=O)c1ccc2ccccc2c1` (stereo not given in full), the composite z-score worked out at 0.0699.
Consider `NC(=O)NCC#Cc1ccc2c(c1)[C@]1(C(=O)N2)[C@H](c2ccc(OCCO)cc2)N2[C@H](c3ccccc3)[C@H](c3ccccc3)OC(=O)[C@H]2[C@@H]1C(=O)O`, for which the composite z-score turned out to be 1.04.
The result for `O=C1O[C@H](c2ccccc2)[C@H](c2ccccc2)N2[C@H]1[C@@H](C(=O)N1CCN(c3ncccn3)CC1)[C@]1(C(=O)Nc3ccc(C#CCCO)cc31)[C@H]2c1ccc(O)cc1` reads 1.01; that for `C=C(CCCC)/C(=C/C[C@H](OC(=O)c1ccncc1)c1cccc(OCCO)c1)c1cnc2ccccc2c1`, 0.831; that for `O=C(N1CCOCC1)[C@@]1(Cc2ccccc2)COC(c2ccc(OCCCO)cc2)=N1`, 0.578.
Take `C=CCC(OC(C)=O)[C@@H]1[C@@H](N(Cc2ccc(-c3cccc(C(F)(F)F)c3)o2)C(=O)c2ccc(-c3ccccc3)cc2)c2cc(OCCCO)ccc2N1C(=O)c1ccc2ccccc2c1` (stereo not given in full): the composite z-score was -0.654.
To `[N-]=[N+]=NCc1ccccc1[C@@H]1OC(c2ccc(OCCCO)cc2)=N[C@]1(Cc1ccccc1N=[N+]=[N-])C(=O)NCC(O)CO` (stereo not given in full) belongs 1.11.
The result for `CCCNC(=O)[C@@]1(c2ccc([N+](=O)[O-])cc2)CC(=O)N(C(C)C)[C@@H]1c1ccc(CO)cc1` reads -0.536; that for `CC(C)N1C(=O)C[C@@](C(=O)NCCN2CCOCC2)(c2ccc([N+](=O)[O-])cc2)[C@H]1c1ccc(CO)cc1`, 0.257.
To `CCCC[C@H]1OB(O)C[C@H]2C1=C(COc1ccccc1)C[C@H]1C(=O)C=CC(=O)[C@H]12` belongs 0.315.
Compound `CC(C)[Si](C#CCCc1ccccc1)(O[C@H](c1ccccc1)c1cn(Cc2ccccc2)nn1)C(C)C` registered a composite z-score of 0.949.
